Shown are actives, neighbours in structure and some others; about 0.47% of the full set was active somewhere.
AID inhibitor: Primary qHTS assay for inhibitors of Activation Induced Cytidine Deaminase (AID): AID signal | Single-stranded DNA cytosine deaminase (Homo sapiens), Q9GZX7 | AID deamination FRET fluorescence, UDG-coupled, 4 h | Potency, µM (titrated, usually from 115 µM), most hits filed as inhibitors | 91,000 tested, 0.32% active; note: nearly all actives have a fitted effect of over 25% in size
Target sequence (Q9GZX7 whole entry, looked up): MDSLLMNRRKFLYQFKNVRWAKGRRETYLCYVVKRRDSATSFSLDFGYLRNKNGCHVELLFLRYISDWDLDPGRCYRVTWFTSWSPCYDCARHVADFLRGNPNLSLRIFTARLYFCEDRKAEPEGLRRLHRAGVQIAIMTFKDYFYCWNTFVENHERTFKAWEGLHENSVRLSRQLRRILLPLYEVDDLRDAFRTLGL
UDG counter: Primary qHTS assay for inhibitors of Activation Induced Cytidine Deaminase (AID): UDG Counterscreen signal; AID 1347430, 2020; 91,000 tested, 0.14% active; FRET deamination/UDG coupled assay, UDG read, 4 h; Potency, µM (titrated, usually from 115 µM), actives largely listed as inhibitors; Uracil-DNA glycosylase; note: nearly all actives have a fitted effect of over 65% in size
Hits are given with their value; 0 = inactive; ? = inconclusive. Calls come from the whole dose curve; as a rule, active = well fitted curve in the direction sought with a large enough effect; inconclusive = small, poorly fitted or top-dose-only effect, or another doubt; inactive = no such curve, though single readings can be large; an effect the other way counts as inactive or inconclusive.

SMILES	AID inhibitor	UDG counter
CCN1CCN(c2nc3ccccc3nc2C(C#N)S(=O)(=O)c2ccccc2)CC1 (stereo unspecified)	0	0
NC(C(=O)O)c1cccnc1 (stereo unspecified)	0	0
CCc1ccc(-c2nc3c(c(SCc4ccccc4)n2)Cc2c(CO)cnc(C)c2O3)cc1	0	0
NC(=O)COc1ccc(C2CC(=O)Nc3nc(N4CCCCC4)sc32)cc1 (stereo unspecified)	22µM	0
N#Cc1nc(COc2ccc(Cl)cc2)oc1NCc1ccco1	0	0
Cc1ccc(-c2nc3c(c(SCC(=O)N(C)c4ccccc4)n2)Cc2c(CO)cnc(C)c2O3)cc1	?	0
Cc1ccc(C2CCN(C(=O)c3cnn(-c4ccc(C)cc4)c3C3CCN(C(=O)OC(C)(C)C)CC3)C2)cc1 (stereo unspecified)	0	0
Cc1nc(C(=O)O)ccc1C#N	0	0
CCCCc1nc(CN2CCN(c3cccc(F)c3C#N)CC2)no1	?	89µM
O=C(CC1N=C2c3ccccc3N=C(SCc3ccccc3Cl)N2C1=O)NC1CCCCC1 (stereo unspecified)	0	89µM
Cc1cc(N(C)Cc2ccccc2)n2nc(-c3ccc(C(C)(C)C)cc3)nc2n1	35.5µM	0
CCCN(C(=O)Cc1nc(-c2ccc(OC)cc2)no1)c1ccccc1C	?	0
Cc1cccc(CN2CCC(CNc3ncnc4onc(-c5ccc(Cl)cc5)c34)CC2)c1	20µM	0
Cc1ccccc1Cc1c(C)nc2nc(SCC(=O)NCCc3ccc(Cl)cc3)nn2c1C	?	0
Cc1ccc(Cl)cc1NC(=O)Nc1cn(CC(C)C)c(=O)c2ccccc12	79µM	0
CC(C)c1ccc(/C=C2\Oc3cc(OS(C)(=O)=O)ccc3C2=O)cc1	0	0
Cc1cc(C)c2c(-n3cccc3)c(C(=O)NCC(C)c3ccccc3)sc2n1 (stereo unspecified)	?	0
Cc1nc2nc(SCC(=O)NCCc3ccc(Cl)cc3)nn2c(C)c1Cc1ccccc1Cl	35µM	0
CC(C)c1ccc(OCC(=O)Nc2cc(-c3nc4ncccc4o3)ccc2Cl)cc1	0	0
Fc1ccccc1Cn1c(-c2ccccc2)nc2ccccc21	44.7µM	?
CCOCCOc1cccc(N)c1	0	0
COc1ccc(CNc2oc(/C=C/c3cccc(OC)c3)nc2C#N)cc1	0	89µM
CCC1CCCCN1C(=O)Cn1c(=O)n(-c2ccccc2)c(=O)c2sccc21 (stereo unspecified)	0	0
Fc1ccc(/C=N/Nc2cc(C(F)(F)F)ccc2Cl)cc1	0	0
O=C1Cc2cc(S(=O)(=O)N3CCCCC3)cc3c2N1CCC3	?	89µM
SMILES	AID inhibitor	UDG counter
CCN(CC)S(=O)(=O)c1cc(-c2nnc(Nc3ccc(OC)c(C(N)=O)c3)c3ccccc23)ccc1C	35.5µM	?
Cc1nc(-c2ccncc2)[nH]c(=O)c1CC(=O)N(C)C(C)C(C)(C)C (stereo unspecified)	0	0
COc1ccc(-c2noc(N3CCC(C(=O)N(C)c4cc(Cl)ccc4OC)CC3)n2)cc1	79µM	0
COc1cccc(CNC(=O)c2ccc3c(=O)n4nc(Nc5ccccc5)sc4nc3c2)c1	0	0
CCCCOc1c(Cl)cc(C(=O)N(Cc2ccc(C)o2)C2CCS(=O)(=O)C2)cc1Cl (stereo unspecified)	?	89.1µM
O=C(Nc1ccc(F)c(F)c1)c1cc(S(=O)(=O)C2CCS(=O)(=O)C2)ccc1F (stereo unspecified)	0	0
COc1ccc(OC)c(NC(=O)NC(C)C(=O)N2CCc3ccccc32)c1 (stereo unspecified)	0	0
Oc1ccc(C=Nc2cccc3ccccc23)cc1	0	0
COC(=O)/C=C/C(=O)Nc1cc(Cl)ccc1O	0	0
C=Cc1ccc(CSc2nc(-c3ccc(C)cc3)nc3c2Cc2c(CO)cnc(C)c2O3)cc1	31.6µM	0
Cc1ccc(C2CCN(C(=O)c3cnn(-c4cccc(Cl)c4)c3C3CCN(C(=O)OC(C)(C)C)CC3)C2)cc1 (stereo unspecified)	?	0
Cc1ccc(NC(=O)C2=C(c3ccccc3)NC(=S)NC2c2ccc(C(C)(C)C)cc2)cc1 (stereo unspecified)	0	0
FC(F)(F)c1ccc(C=Nc2cccc3ccccc23)cc1	0	0
Cc1cc(=O)oc2c(C)c(OCc3nc(-c4ccc(Cl)cc4)no3)ccc12	0	0
O=C(O)c1ccc(-n2c(/C=C\c3ccc(O)cc3)nc3ccccc3c2=O)cc1	0	0
COc1ccc(NC(=O)CSc2nc3ccccc3nc2N2CCOCC2)c(OC)c1	?	0
CN1CCN(c2ccc3cc(S(=O)(=O)N4CCCC4)ccc3n2)CC1	0	0
Cc1cccc(NC(=O)CN(C)S(=O)(=O)c2ccc3c(c2)c(=O)n(C)c(=O)n3C)c1	0	0
Cn1nc(C(=O)N2CCOCC2)cc1C(=O)Nc1ccc(F)c(F)c1	0	0
O=C(C1CC1)N(Cc1ccc2c(c1)CN(S(=O)(=O)c1ccc(F)c(F)c1)CCO2)c1ccccc1	?	89.1µM
CN(C)c1ccc(Nc2cccc3nccnc23)cc1	0	0
NC(=S)N/N=C1\C2C3C(Br)C4C5CC(C1C53)C24 (stereo unspecified)	0	0
Cc1cc(/C=C/C(=O)c2ccc(F)cc2)cc(C)c1O	0	0
O=C(NCC(c1cccnc1)N1CCc2ccccc21)c1ccc(Cl)cc1 (stereo unspecified)	?	0
COc1ccc(-c2cc(Nc3ccccc3)nc(C)n2)cc1	0	0
SMILES	AID inhibitor	UDG counter
Cc1ccc(Cl)cc1N1CCN(C(=O)c2cnc(N3CCOCC3)c3ccccc23)CC1	22.4µM	?
CC(=O)N1CCN(c2ncnc3c2c(-c2ccccc2)cn3-c2cccc(C)c2)CC1	?	79.4µM
O=C(c1cc2ccc3cccnc3c2[nH]1)N1CCN(c2ccc(Cl)cc2)CC1	0	0
Cc1cc2oc(=O)cc(CN3CCCCCC3)c2cc1C(C)C	0	0
O=C(/C=C/c1ccc(-c2cc(Cl)ccc2Cl)o1)c1ccc(Cl)cc1	0	0
CCOc1ccccc1NC(=O)CSc1nc2ccccc2nc1N1CCOCC1	22.4µM	?
COc1ccccc1CN1CCC(CNC(=O)c2cnn(-c3ccc(C)c(C)c3)c2C2CCN(C(=O)OC(C)(C)C)CC2)CC1	?	0
CCNC(=O)N(Cc1nc(-c2ccc(C)cc2)no1)C1CCCCC1	0	0
CCCN(C(=O)CCc1nc(-c2ccc(OC)cc2)no1)c1ccccc1F	39.8µM	0
CC(=O)n1nc(NCc2c(F)cccc2Cl)nc1NCc1c(F)cccc1Cl	0	0
CC(CNC(=O)c1sc2ncccc2c1-n1cccc1)c1ccccc1 (stereo unspecified)	79µM	0
Cc1ccc(Cl)cc1N(C)C(=O)c1cnc(N2CCOCC2)c2ccccc12	0	0
Cc1cc(C)n(-c2nc3ccccc3nc2N2CCN(C(=O)c3ccccc3)CC2)n1	0	0
Cc1cccc(-n2cc(-c3ccccc3)c3c(N4CCC(C)CC4)ncnc32)c1	?	0
Cc1cc(S(=O)(=O)C(CNC(=O)COc2ccccc2)c2cccs2)ccc1F (stereo unspecified)	0	0
CC(Oc1ccc(C(=O)c2ccccc2)cc1)C(=O)N1CCc2ccccc21 (stereo unspecified)	0	79.4µM
Cc1ccc(CN2CCC(CNc3ncnc4onc(-c5ccc(Cl)cc5)c34)CC2)cc1	0	0
S=c1sc(SCc2ccccc2)c(SCc2ccccc2)s1	0	0
CCc1cccc(NC(=O)C2CCN(S(=O)(=O)c3cccc(-c4noc(C)n4)c3)CC2)c1	0	79µM
